# System: GSK3B
row,Compound,Kinases covered
1,COc1ccc(CSc2nnc(-c3ccc4ncsc4c3)o2)cc1C(F)(F)F [TPKI-91],GSK3B
2,COc1cc(C=NNc2ncnc3c2cnn3-c2ccccc2)ccc1O [GW513184X],GSK3B
3,Cc1nnc(-c2ccc3occ(-c4ccc(S(C)=O)cc4)c3c2)[nH]1 (centres unmarked) [TPKI-85],GSK3B
4,COc1ccc2c(-c3ccnc(Nc4cccc(OC(F)(F)F)c4)n3)cnn2n1 [GW810372X],GSK3B
5,O=C(Nc1n[nH]c2nc(-c3ccc(O)cc3)c(Br)cc12)C1CC1 [SB-725317],GSK3B
6,CCC(NN(C)C)=C1C(=O)Nc2ccc(C(C)=O)cc21 [BI00036838],GSK3B

# System: IGF1R
row,Compound,Kinases covered
1,COc1cc(N2CCN(C(C)C)CC2)ccc1Nc1nc(Nc2ccc(F)cc2C(=O)NC[C@@H](O)CO)c2cc[nH]c2n1 [GSK1392956A],IGF1R
2,CCc1cc(Nc2nccc(-c3c(-c4ccc(OC)c(C(=O)Nc5c(F)cccc5F)c4)nc4ccccn34)n2)c(OC)cc1N1CCC(N2CCN(S(C)(=O)=O)CC2)CC1 [GSK1904529],IGF1R
3,CN(C)C/C=C/C(=O)Nc1ccc(C(=O)Nc2cccc(Nc3ncc(Cl)c(-c4c[nH]c5ccccc45)n3)c2)cc1 [THZ1],IGF1R
4,COc1cc(C)c(N(C)C(=O)CN(C)C)cc1Nc1nc(Nc2cccc(F)c2C(N)=O)c2cc[nH]c2n1 [GSK2219385],IGF1R
5,CNC(=O)c1c(F)cccc1Nc1nc(Nc2cc3c(cc2OC)CCN3C(=O)CN(C)C)nc2[nH]ccc12 [GSK1838705],IGF1R
